Giardia FBPA inh – Giardia lamblia aldolase inhibition; Potency, µM (top dose mostly 59.6 µM), for the others: at the highest dose activity, negative = inhibition, usual class: inhibitors; purified Giardia FBPA; A8B2U2; 290,000 compounds, 0.71% hits; note: potency is the fitted concentration of half-maximal effect; % is set by controls: 0 for no effect and ±100 for the full control effect; nearly all actives have a fitted effect of over 55% in size
Target sequence (A8B2U2 whole entry, looked up): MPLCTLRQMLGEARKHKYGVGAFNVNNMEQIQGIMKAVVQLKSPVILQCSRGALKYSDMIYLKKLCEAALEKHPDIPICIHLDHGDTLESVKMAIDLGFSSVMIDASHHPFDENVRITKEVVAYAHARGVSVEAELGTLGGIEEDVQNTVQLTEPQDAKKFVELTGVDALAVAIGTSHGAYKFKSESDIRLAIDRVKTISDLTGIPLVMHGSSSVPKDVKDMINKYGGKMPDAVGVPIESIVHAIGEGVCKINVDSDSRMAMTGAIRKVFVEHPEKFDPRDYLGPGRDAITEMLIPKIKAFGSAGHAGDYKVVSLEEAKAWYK
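Giardia FBPA (40 nM reagent) was preincubated 10 min at RT with compound (up to 57.5 uM final), then substrate plus GAPDH/TPI/NAD/arsenate coupling system with diaphorase/resazurin was added; resorufin fluorescence (525/598 nm) was read after 20 min.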
Shiga inhibitor – Shiga toxin inhibition. Vero cells, Shiga toxin protein synthesis inhibition reporter. inhibition, % at 38.7 µM. 290,000 compounds, 9.2% hits; in the data active = inhibition mostly above about 28%, no sharp cut-off; inactive = mostly below about 43%; note: 0% is about no effect
Cycloheximide cs – affects cycloheximide protein synthesis inhibition readout, counter-screen; cell reporter, cycloheximide protein synthesis inhibition counterscreen; max response, %; 300,000 compounds, 12% hits; AID 2314; in the data active = max response mostly above about 13%, no sharp cut-off; inactive = mostly below about 14%; note: read at 38.3 µM for the half of the compounds with a filed dose; 0% is about no effect
LmPK inhibitor – blocks Leishmania mexicana pyruvate kinase activity | Q27686 | purified LmPK, Kinase-Glo ATP luminescence, 1 h | Potency, µM (titrated, usually from 57.5 µM), inactives show top-dose activity change, negative = inhibition, usual class: inhibitors | 290,000 compounds, 0.37% hits | AID 1721; note: potency is the fitted concentration of half-maximal effect; % is set by controls: 0 for no effect and ±100 for the full control effect
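Screened at intermediate enzyme activity to detect both inhibitors and activators: LmPK at 0.1 nM, with a 0.5 nM enzyme column as activation reference. PEP 0.5 mM, ADP 0.1 mM; ATP detected by luminescence after 1 h.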
RE007 growth inh – less growth of the S. pombe RE007 Vpr strain | S. pombe RE007 Vpr strain, BacTiter-Glo ATP luminescence, 24 h | Potency, µM (series often up to 92.2 µM), for the others: top-dose activity change, negative = less growth, actives largely listed as inhibitors | 360,000 compounds, 0.21% hits | AID 651644; active = well fitted falling curve with a large enough effect; inconclusive = small, poorly fitted or top-dose-only effect; inactive = no such curve, though single readings can be large or run the other way; note: potency is the fitted concentration of half-maximal effect; % is set by controls: 0 for no effect and ±100 for the full control effect; nearly all actives have a fitted effect of over 50% in size
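Fission yeast strain RE007, carrying one chromosomally integrated HIV-1 vpr copy, was seeded at OD 0.01 in PMG+AL medium with 23 nL pinned compound. After 24 h at 30 °C and 99% humidity, viability was read by BacTiter-Glo luminescence.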
TbPYK inhibitor – blocks Trypanosoma brucei pyruvate kinase; AID 624173; TbPYK enzyme, Kinase-Glo Plus ATP luminescence, 45 min; Potency, µM (highest dose often 76.8 µM), for inactives: at the highest dose activity, negative = inhibition, actives largely listed as inhibitors; 410,000 compounds, 0.12% hits; Q57TT1; note: potency is the fitted concentration of half-maximal effect; % is set by controls: 0 for no effect and ±100 for the full control effect; nearly all actives have a fitted effect of over 50% in size
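Quantitative HTS: titrated library compounds versus trypanosomal pyruvate kinase in TEA buffer (pH 7.2) containing KCl, MgCl2, BSA and Tween-20. Reactions were initiated with ADP, 130 uM final. Kinase-Glo Plus luminescence was read after 45 min at RT.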
An asterisk follows results filed as active; ? = inconclusive; nt = no result given; + = active, no number; [ ] = another dose, or the depositor's remark. Shown is part of a subset that was picked to be rich in hits. Unless noted, calls come from the whole dose curve; as a rule, active = well fitted curve in the direction sought with a large enough effect; inconclusive = small, poorly fitted or top-dose-only effect, or another doubt; inactive = no such curve, though single readings can be large; an effect the other way counts as inactive or inconclusive.

SMILES	Giardia FBPA inh	Shiga inhibitor	Cycloheximide cs	LmPK inhibitor	RE007 growth inh	TbPYK inhibitor
COC(=O)C(C)N1C(=O)S/C(=C\c2ccc(-c3ccc(C(=O)O)cc3C)o2)C1=O (centres undefined)	0%	89*	44*	-2%	-24%	-21%
O=c1ncn(-c2cccc(F)c2)c2ncccc12	-1%	3	14*	-5%	-5%	-6%
O=C(Cn1c(=O)nc(-c2ccccc2)c2ccccc21)NCCCc1ccccc1	nt	nt	nt	nt	nt	0%
S=C(Nc1ccccc1)Nc1cccc(Br)c1	-9%	2	7	2%	-2%	-1%
Cc1cccc(-c2nnc(NC(=O)c3cccs3)s2)c1	2%	49	15	-2%	-6%	2%
ClC1=C(Cl)C(Cl)(C2(Cl)C(Cl)=C(Cl)C(Cl)=C2Cl)C(Cl)=C1Cl	?	-21	-15	nt	nt	nt
c1ccc2c(c1)Cn1nc(Cc3nc4c(s3)CCCC4)nc1-2	-13%	74*	35*	-1%	16%	-15%
CC1=C(C(=O)Nc2ccccc2C)C(c2cccnc2)n2nc(SCc3ccccc3)nc2N1 (centres undefined)	nt	nt	nt	nt	nt	8%
Nc1ccc(CCc2nc3ccccc3o2)cc1	-11%	64	28*	-12%	-8%	-19%
CCOC(=O)c1cnc2c(ccc3ccccc32)c1N	-2%	nt	34*	1%	-5%	-4%
COc1ccc(C(=O)CC(=O)c2ccccc2)cc1	nt	nt	nt	nt	?	-1%
Cc1cc(C)nc(SCC(=O)N2CCC(C(N)=O)CC2)n1	1%	-2	-4	0%	2%	-1%
CCC(=O)N1CCc2cc(S(=O)(=O)N(C)c3cccc(C)c3)ccc21	nt	nt	nt	nt	nt	0%
CCOC(=O)c1ccc(N2C(=O)C=CC2=O)cc1	?	-12	7	-12%	5.6µM*	32µM*
CC(=O)Nc1ccccc1-c1nc2ccccc2n(C(C)C(=O)Nc2cccc(C)c2C)c1=O (centres undefined)	nt	nt	nt	nt	nt	-1%
CCC(=O)c1ccc2ncccc2c1	2%	44*	21*	-4%	-6%	5%
CN(c1ccc(C(=O)NCCSCc2ccco2)cc1)S(C)(=O)=O	-13%	41*	30*	2%	7%	0%
O=[N+]([O-])c1ccc(N/N=C/c2cccc(O)c2O)cc1	-12%	nt	27*	7%	5%	-12%
COC(=O)[C@H]1O[C@@H](c2cc(OC)c(C)c(OC)c2OCc2ccccc2)[C@H](C)[C@@H]2O[C@]12C	-3%	nt	nt	nt	nt	nt
COc1ccc(Cn2ccc3nc(C)c(C(=O)NCc4cccc(OC)c4)cc3c2=O)cc1	nt	nt	nt	nt	nt	-5%
C/C(CC(=O)Nc1ccc(Cl)c(C(F)(F)F)c1)=N\NC(=O)c1cnccn1	2%	74*	41*	-2%	-1%	-3%
COc1ccc2c(c1)c1c(c(=O)n(Cc3ccccc3)c(=O)n1CC(=O)Nc1c(C)cccc1C)n2C	nt	nt	nt	nt	nt	4%
O=C(NC(=S)Nc1ccc(N2CCOCC2)cc1)c1cccs1	-11%	73*	41*	6%	-2%	0%
Cc1c(/C(O)=C2/C(=O)C(=O)N(Cc3cccnc3)C2c2ccccn2)cnn1-c1ccccc1 (centres undefined)	0%	64	34*	1%	1%	-2%
CC#CC(=O)N1CCC(n2nccc2NC(=O)c2ccc3c(c2)OCO3)CC1	3%	72*	23*	1%	11%	-2%
SMILES	Giardia FBPA inh	Shiga inhibitor	Cycloheximide cs	LmPK inhibitor	RE007 growth inh	TbPYK inhibitor
COc1cc(C)ccc1OCc1cc(C(=O)NC2CCOCC2)no1	nt	nt	nt	nt	-2%	-5%
CC(C)c1ccc(C(=O)OCC(=O)NC2CCCC2)cc1	6%	31	27*	2%	3%	0%
COC(=O)[C@@H]1C[C@@]2(O)[C@@H](O)[C@@H](O)[C@@H](O)C[C@H]2N1CC1CC1	-3%	nt	nt	nt	nt	nt
O=C(O)c1ccc(-c2noc(-c3ccccc3C(F)(F)F)n2)cc1	nt	nt	nt	nt	nt	-3%
O=C(CSc1nc2ccccc2o1)c1ccccc1	4%	+	47*	1%	-17%	-4%
CC(C)C[C@H]1C(=O)N2CCCC2[C@]2(O)O[C@](NC(=O)[C@@H]3C=C4c5cccc6[nH]c(Br)c(c56)C[C@H]4N(C)C3)(C(C)C)C(=O)N12 (some centres undefined)	-16%	nt	nt	nt	nt	-6%
Cc1cccc(NS(=O)(=O)c2ccc3oc(=O)c4ncn(C)c4c3c2)c1C	nt	nt	nt	nt	nt	7%
O=C(NCc1cccnc1)c1ccc(-c2cc3ccccc3oc2=O)cc1	0%	67*	39*	-3%	3%	0%
Fc1cccc(CSc2ccc(-c3ccc4c(c3)OCO4)nn2)c1	3%	11	11	3%	1%	4%
CCOC(=O)C1(Cc2cccc(Cl)c2)CCCN(C(=O)c2cc(C)on2)C1 (centres undefined)	nt	59*	28*	-4%	-4%	-9%
COc1ccc(N2C(=O)c3cc4ccccc4cc3C2=O)cc1	6%	-5	-2	4%	12%	2%
COc1ccc(-c2csc(NC(C)=O)n2)cc1OC	0%	20	21*	-2%	18%	0%
O=C1NC(=S)NC(=O)C1=Cc1ccc(OCc2ccccc2)cc1	nt	nt	nt	nt	-18%	?
O=C(Nc1ccc(F)cc1)Nc1csc2ccccc12	-11%	97*	21*	4%	0%	-10%
CCOc1nc(NC(=O)NS(=O)(=O)c2ccccc2F)nc(-c2ccccc2)n1	4%	53*	21	-1%[11.5 µM]	2%	-3%
CCCCCCCCCCCCCCCC(O)C[N+](C)(C)CCO (centres undefined)	nt	nt	nt	nt	35µM*	-14%
O=C(CCl)Nc1cccc(-c2cnc3ccccc3n2)c1	?	72*	46*	-3%	-5%	-2%
CN(c1cnn(-c2ccccc2)c(=O)c1Cl)n1cccc1	0%	56*	34*	5%	1%	9%
CC1=C(C(=O)Nc2cccc(C(F)(F)F)c2)C2(CCCCCC2)OC1=O	nt	nt	nt	nt	nt	-7%[15.4 µM]
N#CCC(CNc1ncc(C(F)(F)F)cc1Cl)OC(=O)c1cccc(C(F)(F)F)c1 (centres undefined)	-4%	18	3	4%	12%	9%
Cc1ccc(-n2ncc3c(NNC(=O)c4ccccc4C)ncnc32)cc1	nt	nt	nt	nt	nt	-2%
